An excerpt weighted towards active compounds, which were near 19% of everything screened.
HT1080NT lethal: kills 2HG-producing HT-1080-NT fibrosarcoma cells | Potency, µM (top dose mostly 46.1 µM), for the others: top-dose activity, negative = less viability, hits mostly cytotoxic | 360,000 compounds, 1.6% hits | HT-1080-NT fibrosarcoma viability, CellTiter-Glo ATP luminescence, 48 h;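 further: NT is the 2HG producing partner of a matched IDH1 knockdown line; potency means the concentration at half of the fitted maximal effect; 0% = DMSO-treated cells and -100% = media-only wells without cells; nearly all actives have a fitted effect of over 55% in size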
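A 48-hour cytotoxicity screen used HT-1080-NT cells plated 2 hours before compound delivery. ATP-based CellTiter-Glo luminescence measured viability, normalized to DMSO and no-cell controls.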
IL-1B inflam inh: inflammasome signaling inhibition, IL-1 beta readout | THP-1 LPS/ATP IL-1B secretion, AlphaLISA, 16 h; active compounds read low | activity change, % at 57.5 µM | 360,000 compounds, 4.7% hits; in the data active means activity change below about -50%; inconclusive means mostly about -30% to -49%
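Secreted IL-1B measured by AlphaLISA bead assay after 16 h compound exposure of THP-1 cells; compounds (final up to 57.5 uM) added 1 h before LPS (250 ng/mL) and ATP (1.25 mM) stimulation; lower signal means less secretion.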
DT40 TDP1 CPT: growth inhibition of DT40 Tdp1-/-;hTDP1 cells with camptothecin (screen for TDP1 inhibitors) | Potency, µM (top dose mostly 46.2 µM), inactives show top-dose activity change, negative = growth inhibition, actives largely listed as inhibitors | AID 686979 | 420,000 compounds, 12% hits | chicken DT40 Tdp1-/-;hTDP1 cells + 20 nM CPT, ATP luminescence, 48 h; further: potency means the concentration at half of the fitted maximal effect; nearly all actives have a fitted effect of over 55% in size
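Cell growth measured by CellTiter-Glo luminescence after a minimum 48 h, 37 C compound exposure with 20 nM CPT in Tdp1-knockout DT40 cells stably expressing hTDP1, seeded 400/well; qHTS titration format.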
ELG1 DNA repair: blocks ELG1-dependent DNA repair in HEK293T cells; Potency, µM (highest dose often 46.1 µM), for inactives: top-dose activity change, negative = inhibition, actives largely listed as inhibitors; HEK293T ELG1-luciferase reporter, luminescence, 16 h; DNA damage induced by 5-fluorouridine; AID 504467; 330,000 compounds, 2.3% hits; further: potency means the concentration at half of the fitted maximal effect; nearly all actives have a fitted effect of over 55% in size
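Cells (2,000 per well) received 5-fluorouridine plus test compound or DMSO and were incubated 16 hr at 37 °C, 5% CO2. Luciferase activity was read by luminescence 30 min after ONE-Glo addition; signal suppression marked inhibition of damage-induced ELG1 function.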
HT1080 IDH1KD tx: toxicity to HT-1080 IDH1 knockdown cells (counter line); Potency, µM (top dose mostly 46.1 µM), for inactives: at the top dose activity, negative = toxicity, most hits filed as cytotoxic; HT-1080 IDH1 knockdown viability, ATP luminescence, 48 h; 360,000 compounds, 2% hits;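 further: potency means the concentration at half of the fitted maximal effect; 0% = DMSO wells and -100% = cell-free medium wells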
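Knockdown cells (IDH1KD HT-1080) received compounds 2 h after plating at 750 cells/well and were kept 48 h at 37 °C in 5% FBS RPMI. A CellTiter-Glo luminescence read gave % activity for curve fitting.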
TDP1 cell noCPT: qHTS for Inhibitors of human tyrosyl-DNA phosphodiesterase 1 (TDP1): qHTS in cells in absence of CPT; DT40 Tdp1-/- hTDP1 cells, no CPT, ATP luminescence, 48 h; Potency, µM (doses to about 46.2 µM), inactives show at the top dose activity change, negative = growth inhibition, actives largely listed as inhibitors; 420,000 compounds, 15% hits; AID 686978, 2013; further: potency means the concentration at half of the fitted maximal effect; nearly all actives have a fitted effect of over 55% in size
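Luminescent ATP content (CellTiter-Glo) served as the growth readout. Knockout chicken DT40 cells expressing human TDP1 were exposed to compounds without camptothecin for a minimum 48 hr at 37 °C.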
Active calls of the source: *; ? = inconclusive; nt = no result shown; [ ] = dose if it differs, or a comment. Unless noted, the call rests on the fitted dose curve; in most records, active means well fitted curve in the direction sought with a large enough effect; inconclusive means small, poorly fitted or top-dose-only effect, or another doubt; inactive means no such curve, though single readings can be large; an effect the other way counts as inactive or inconclusive. Unless noted, on the % scale 0 is the no-effect control and ±100 the full control effect.

SMILES	HT1080NT lethal	IL-1B inflam inh	DT40 TDP1 CPT	ELG1 DNA repair	HT1080 IDH1KD tx	TDP1 cell noCPT
CCCc1cnc2c(c1SCC(=O)Nc1ccc(C)c(Cl)c1)c(=O)n(C)c(=O)n2C	nt	nt	18µM*	nt	nt	?
O=c1c(Cl)c(N2CCN(c3ccccc3)CC2)cnn1C12CC3CC(CC(C3)C1)C2	?	6	26µM*	-2%	?	23µM*
O=C1/C(=C/c2cccs2)SC(=S)N1CCC(=O)N1CCCCC1CCO (centres undefined)	-12%	-56*	?	?	-13%	?
Cc1cccc(-n2nc3c(c2NC(=O)C(C)C)CSC3)c1	-1%	14	-25%	?	5%	-8%
CNC(=O)c1c(NC(=O)Cc2coc3ccc(C)cc23)sc2c1CCCC2	nt	nt	?	nt	nt	18µM*
O=C(Cn1ncc2ccccc21)N1CCN(c2cccc(C(F)(F)F)c2)CC1	-26%	-6	?	-16%	-6%[9.24 µM]	?
COc1ccc(C2C(=O)N(C3CCCCCC3)CC(=O)N2Cc2ccccc2)cc1 (centres undefined)	nt	nt	23µM*	nt	nt	26µM*
CCN(c1ccccc1)S(=O)(=O)c1ccc2ccccc2c1	-6%	7	-4%	-2%	3%	-19%
CCCN(C(=O)Cn1cnc2sc(C)c(S(=O)(=O)N3CCN(c4ncccn4)CC3)c2c1=O)c1cccc(C)c1	nt	nt	-26%	nt	nt	15µM*
C=CCn1c(SCC(=O)Nc2cc(OC)c(NC(=O)c3ccco3)cc2OC)nnc1-c1ccncc1	-1%	-8	-26%	23µM*	0%	?
COc1ccc(CCC(=O)Nc2ccc(S(=O)(=O)N3CCOCC3)cc2)cc1OC	1%	-8	-15%	nt	-13%	?
CCOC(=O)CC1COCCN1Cc1cn(C)nc1-c1ccccc1F (centres undefined)	13%	15	-2%	8%	3%	-15%
CC1CCCN(C(=O)CCNS(=O)(=O)c2ccc3c(c2)oc(=O)n3C)C1 (centres undefined)	2%	17	-2%	22%	19%	19%
COC(=O)[C@]12CCCCC=C1N(CCc1ccc(OC)c(OC)c1)C(=O)[C@H](CC(=O)NCc1ccc(C)o1)C2	12%	-11	16µM*	nt	22%	?
Cc1ccc(-c2nn(-c3ccccc3)cc2C(=O)NCCCN2CCOCC2)cc1	-3%	15	-6%	-1%	-4%	?
CC(CCc1ccccc1)NC(=O)N1CCOCC1 (centres undefined)	7%	2	12%	11%	10%	2%
COc1ccc2[nH]c(C(=O)N3CCC(CO)(Cc4cccc(C(F)(F)F)c4)CC3)c(C)c2c1	-10%	?	?	-15%	-1%	21µM*
CCCCc1ccc(NC(=O)Cn2cnc3c(oc4ccccc43)c2=O)cc1	nt	nt	-1%	nt	nt	-16%
Clc1ccc(-c2nc3nc4ccccc4nc3n2Cc2ccco2)cc1	22%	5	?	?	7%	16µM*
Cc1ccc(/C=C(\C#N)C(=O)NC(C)c2ccccc2)o1 (centres undefined)	-1%	?	0%	5%	14%	-3%
CCc1ccccc1N(CC(=O)N1CCCC1)S(C)(=O)=O	4%	-2	-1%	5%	-2%	-19%
CC(C)[C@H](NC(=O)c1ccccc1F)C(=O)OCC(=O)NC1CC1	2%	16	1%	19%	13%	-2%
CCCNC(=O)COC(=O)c1cccnc1Nc1ccccc1F	-1%	-9	-27%	13%	-2%	16µM*
CCC1CN(C(=O)N2CCC(C(=O)NCCCc3ccccc3)CC2)c2ccccc2O1 (centres undefined)	nt	nt	16µM*	nt	nt	?
CC(C)Cn1c(SCC(N)=O)nnc1-c1cccc(S(=O)(=O)N2CCOCC2)c1	3%	-4	10%	?	-2%	0%
SMILES	HT1080NT lethal	IL-1B inflam inh	DT40 TDP1 CPT	ELG1 DNA repair	HT1080 IDH1KD tx	TDP1 cell noCPT
CCc1ccccc1NC(=O)C(CC)Sc1nc2cc3c(cc2c(=O)n1Cc1ccco1)OCO3 (centres undefined)	-3%	7	16µM*	11%	-2%	?
COc1cc(CC(=O)OCC(=O)Nc2sccc2C(N)=O)cc(OC)c1OC	0%	30	29µM*	7.3µM*	-28%	16µM*
O=C(NCc1ccccc1)C(CCc1ccccc1)n1c(=O)c(-c2ccccc2)nc2ccccc21 (centres undefined)	?	50	-76%	nt	?	2.3µM*
COc1ccc(S(=O)(=O)NCc2ccccn2)cc1C	7%	-24	-3%	nt	-2%	2%
CCCCNC(=O)C1(C)CCN1C(=O)c1cccc(OC(F)(F)F)c1 (centres undefined)	-3%	2	-12%	nt	0%	-19%
COc1ccc(C(CNC(=O)COc2ccccc2)N2CCCCC2)cc1 (centres undefined)	1%	0	-25%	-7%	8%	0%
CN1CCC(C(=O)C(=O)O)C1=O (centres undefined)	0%	-7	?	nt	-4%	-2%
S=C(NCc1ccccc1)Nc1ccncc1	-9%	38	10µM*	-6%	-15%	?
CCc1ccc(CNC(=O)c2c(C)oc3ncn(CC(C)C)c(=O)c23)cc1	nt	nt	?	nt	nt	16µM*
CC1(C)Cc2[nH]c3ccccc3c2C(C)(C)N1	-3%	?	-25%	-6%	0%	-28%
Nc1ncnc2c1C(c1ccccc1)c1c(ccc3ccccc13)O2 (centres undefined)	nt	nt	nt	-29%	nt	nt
CC1CC(C)CN(C(=S)SCc2nc(N)nc(Nc3ccccc3)n2)C1 (centres undefined)	?	-16	?	?	33µM*	?
COc1cc(Cl)c(NC(=O)c2cc(CN3CCCC3)on2)c(OC)c1	nt	nt	2%	nt	nt	-22%
C[C@@H]1CN([C@H](C)CO)C(=O)c2cc(NC(=O)Nc3ccc(F)cc3)ccc2O[C@@H](C)CCCCO[C@H]1CN(C)S(=O)(=O)c1cccs1	-25%	?	?	nt	?	26µM*
CCN(CC)CCCNC(=O)c1[nH]c2ccccc2c1Sc1ccc(Cl)cc1	21µM*	-76*	?	-16%	16µM*	15µM*
O=C(NCc1cc(C(F)(F)F)ccc1Cl)c1cccc2c1C(=O)c1ccc(N3CCCCC3)cc1S2(=O)=O	-19%	59	?	?	0%	?
O=C(NCc1ccc(F)cc1)C1CCCCN1S(=O)(=O)c1ccc(F)cc1 (centres undefined)	nt	nt	-15%	nt	nt	-9%
CCOc1cc(/C=N\NC(=O)C2C(=O)NCC2c2ccccc2)ccc1OC (centres undefined)	-16%	-11	2%	10%	-17%	0%

Screens deposited in PubChem BioAssay by National Center for Advancing Translational Sciences (NCATS).
